Compound activity: PubChem, Broad Institute
Shown is part of a subset that was picked to be rich in hits.
Tg IFNy HTS: inhibitors of Toxoplasma gondii growth with IFN-gamma. Toxoplasma gondii growth in IFN-gamma-treated host cells; hits give low values. 69,000 compounds, 3.8% hits. AID 1259416. activity change, negative = inhibition, % (concentration not given with the values); in the data active means activity change below about -70%, passing the limit was not always enough;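 further: host cells are HeLa cells infected with Toxoplasma gondii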
Active calls of the source: *; ! = a repeat was not active.

SMILES	Tg IFNy HTS
Cc1ncc(-c2onc(C)c2C)c(CCNC(=O)Cc2ccccc2F)n1	31
CC(C)N(C(=O)CN1CCN(c2ccccc2)CC1)C(C)C	-37
C#C[C@]1(O)CCC2C3CCc4cc(O)ccc4C3CC[C@@]21C (some centres undefined)	-77*
COc1ccc(CNc2ccc(C)c(C)c2)cc1OC	73
Cc1oc(-c2ccccc2)nc1CC(=O)N1CCC2(CN(C)C(=O)O2)C1 (centres undefined)	76
Cc1ccc2c(c1)cc(S(=O)(=O)c1ccccc1)c(=O)n2CC(=O)NC1CCCC1	-20
COCc1nnc(NC(=O)c2cccc(Cn3cccn3)c2)s1	14
Cc1cccnc1-c1n[nH]c(Cc2ccccc2)n1	-48
Cc1onc(-c2c(F)cccc2Cl)c1-c1nnc(-c2ccc(C(F)(F)F)cc2)o1	-99*
CC(C)NCC(O)COc1cccc2ccccc12 (centres undefined)	-5
CC(=O)c1ccc2c(c1)N(CCCN(C)C)c1ccccc1S2	11
COc1ncccc1-c1cc(C(C)=O)ccc1N1CCOCC1	5
CCCc1cc(C2CCCN2C(=O)c2cc(C(F)(F)F)nn2C)no1 (centres undefined)	0
CCCCOc1ccc(CC(=O)NO)cc1	-100*!
Cc1cnn(Cc2nc(-c3ccc(NC(=O)c4ccccc4C(F)(F)F)cc3)oc2C)c1	-88*
COC(=O)Nc1nc2ccc(S(=O)c3ccccc3)cc2[nH]1 (centres undefined)	-75*!
Cc1c(-c2cncn2CCNC2CCS(=O)(=O)C2)[nH]c2ccccc12 (centres undefined)	-14
Cc1cc(NC(=O)c2cccc3ccccc23)cc(C)c1OCC(=O)N1CCOCC1	-2
CC(C)(CN1CCCC1)CN1CCN(Cc2cccc(F)c2)CC1	-7
Cc1cc(N2CCCN(Cc3cc(-c4ccccc4)no3)CC2)ccn1	-20
Nc1cc(-c2cnc3ccccc3n2)c2cc[nH]c2n1	-90*
O=C1C(c2c(O)[nH]c3ccccc23)=Nc2ccccc21	-3
Cn1nc(-c2c(-c3ccccc3)ncn2C2CCNC2)c2c(Cl)cccc21 (centres undefined)	-10
CO[C@H]1CN(C)C(=O)c2ccc(NC(=O)Nc3cc(F)ccc3F)cc2OC[C@@H](C)N(C(=O)c2ccccn2)C[C@@H]1C	-88*
Cc1oc(-c2ccccc2)nc1CSc1nc2c(c(=O)[nH]1)CN(Cc1ccccc1)CC2	-36
SMILES	Tg IFNy HTS
C=CC(=O)N1CCC2(CCC(=O)N2CCN2CCCC2)CC1	-6
O=C1NCN(c2ccccc2)C12CCN(CCCC(c1ccc(F)cc1)c1ccc(F)cc1)CC2	-81*
Cc1oc(-c2ccc(C(=O)NCCc3ccco3)cc2)nc1CN1CCc2ccccc21	-64
COC(=O)c1cccc(-c2cccc(CN3CCOCC3)c2)c1	-5
COc1ccc2nc(C)cc(Sc3cc(C)nc4ccc(OC)cc34)c2c1	21
COc1ccc(S(=O)(=O)N(C)C[C@H]2Oc3c(NC(=O)c4nc5ccccc5s4)cccc3C(=O)N([C@@H](C)CO)C[C@@H]2C)cc1	-78*
COc1ccc(-c2nc(C)c(CCNC(=O)c3ccc(Cl)cc3)s2)cc1	314
CCc1ccc(CNC(=O)Cn2ncc3c(N4CCCCC4)ncnc32)cc1	168
O=C1Cc2cc(-c3cccc(-n4cccn4)c3)ccc2N1	-93*
C#CCCC(=O)N(Cc1sccc1C)CC(C)C	15
Cc1ncc(-c2ccncc2)c(CCNC(=O)CS(=O)(=O)c2ccc(F)cc2)n1	18
COc1ccc2c(c1)c1c(n2Cc2ccccc2)CCCC1	19
CCN1CC(NC(=O)COc2ccccc2O)CC1=O (centres undefined)	6
NC1CCN(C(=O)c2cc3n(n2)CCN(Cc2ccccc2)C3)C1 (centres undefined)	-8
CN(Cc1ccco1)C(=O)CN1C(=O)CCc2cc(S(=O)(=O)N3CCCC3)ccc21	-9
Cc1ccc(S(=O)(=O)N2CCC(C(=O)NCCc3csc(-c4ccccc4)n3)CC2)cc1	-40
Cc1nn(Cc2nc(-c3ccc(NC(=O)c4ccc(N(C)C)cc4)cc3)oc2C)c(C)c1C	37
CC(=O)Nc1ccc(-c2c(-c3ccccc3)ncn2CCc2cn[nH]c2)cc1	-1
CCc1ccccc1S(=O)(=O)Nc1ccc2c(c1)CCC(=O)N2CCOC	20
O=C1NC(=O)C(c2cnc3ccccn23)=C1c1cn2c3c(cc(F)cc13)CN(C(=O)N1CCCCC1)CC2	-87*
CN(C)c1ccc(-c2cc(-c3ccccc3)nc(-c3cc(Cl)ccc3O)c2)cc1	-38
Cc1ccc2c(c1)c1nc3ccccc3nc1n2C	-63
CCOC(=O)N1c2ccc(C(C)C)cc2C=CC1C#N (centres undefined)	204
CCCN1C[C@H](C)[C@@H](OC)CN(C)C(=O)c2cc(NC(=O)C3CCC3)ccc2OC[C@@H]1C	7
Cc1cc(F)ccc1NC(=O)c1c(O)c2ccccc2[nH]c1=O	46
SMILES	Tg IFNy HTS
C/C=C/c1cnc(-c2cccnc2)nc1C1CCN(C(=O)c2ccc(Cl)cc2)CC1	-31
CCCNC(=O)N(C)C[C@H]1Oc2cc(C#C[C@H](C)O)ccc2S(=O)(=O)N([C@@H](C)CO)C[C@H]1C	102
CC(=O)O[C@@H]1CC2C(C)(C)C(=O)C=C[C@]2(C)C2CC[C@@]3(C)[C@H](c4ccoc4)OC(=O)[C@H]4O[C@]43[C@@]21C (some centres undefined)	16
Cc1ccc(C)c(NC(=O)c2nnn(Cc3nc(-c4ccccc4C)oc3C)c2C)c1	-23
COc1ccc2c(c1)NC1(CCN(C(=O)Cc3ccc(F)cc3)CC1)c1cccn1-2	-84*
Cc1oc(-c2ccc(C(=O)NCCN(C)C)cc2)nc1CN1CCc2ccccc21	-112*
CN(Cc1cccnc1)C1CCN(C(=O)c2cnccn2)C(C(=O)O)C1 (centres undefined)	8
CC(=O)c1ccc(-c2ccc(N)c(C(=O)c3ccccc3)c2)cc1	-85*
c1nc(N2CCN(Cc3cc4n(n3)CCNC4)CC2)c2[nH]cnc2n1	63
Cc1nc(NCCOc2c(C)cccc2Cl)c2cnn(C)c2n1	-33
Cc1nccn1CCN(C)c1nc(C(C)(C)C)nc2c1cnn2C	-12
C[C@@H]1CN([C@H](C)CO)C(=O)c2cc(/C=C/c3ccccc3)cnc2O[C@@H]1CN(C)S(=O)(=O)c1ccccc1F	-88*
COc1ccc([C@H]2CC=CC[C@@H](C)Oc3ccccc3C(=O)N(C)[C@H](Cc3ccccc3)C(=O)N2)c(OC)c1 (mixture of isomers)	-79*
COc1cccc(CC2CN(C(=O)c3cc(=O)c4ccccc4[nH]3)CCO2)c1 (centres undefined)	-47
Cc1ccc(S(=O)(=O)Nc2ccc3c(c2)C(=O)N([C@H](C)CO)C[C@@H](C)[C@@H](CN(C)S(=O)(=O)c2cccs2)OCCCC[C@H](C)O3)cc1	-117*
Fc1ccccc1N1CCN(Cc2c(C3CCOCC3)[nH]c3ncccc23)CC1	-5
CCOc1ccc(CCNC(=O)C2=C(C)C(=O)OC23CCN(S(C)(=O)=O)CC3)cc1	44
CCOc1ccc(-c2nc(Cc3noc(-c4cccnc4)n3)c(C)o2)cc1	55
C[C@@H](NC(=O)C[C@H]1CC[C@@H]2[C@H](COc3ccc(NS(=O)(=O)c4ccc(Cl)cc4)cc3C(=O)N2C)O1)c1ccccc1	-9
CC(=O)N1CCC(c2nnc3ccc(C(=O)NCCc4cccs4)cn23)C1 (centres undefined)	-66
